Experiment [1] is described as follows: NCI Yeast Anticancer Drug Screen. Data for the rad50 strain (AID 155).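 Further: 0% = growth of vehicle-only cultures of the same strain.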 The note with it: S. cerevisiae rad50 strain growth inhibition, hits give high values; at 50.0 µM unless noted. In a few lines:
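Yeast carrying a defined DNA repair defect were exposed to test compounds, and growth was compared with vehicle-treated controls to give percent inhibition.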

Experiment [2] can be described thus: NCI Yeast Anticancer Drug Screen. Data for the mec2-1 strain (AID 157). To be noted: S. cerevisiae mec2-1 strain, hits give high values; at 50.0 µM unless noted. In outline: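 Growth inhibition is read against vehicle-treated controls after compound exposure of the mec2-1 yeast strain, which is defective in DNA damage repair or cell cycle control.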
Experiment [3] can be described thus: NCI Yeast Anticancer Drug Screen. Data for the sgs1 mgt1 strain (AID 161).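 Further: 0% = growth of cultures given vehicle only.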 The note with it: S. cerevisiae sgs1 mgt1 strain, hits give high values; at 50.0 µM unless noted. In a few lines: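 Percent growth inhibition was derived by comparing compound-exposed mutant yeast with vehicle-exposed cultures. The strain carries alterations in DNA damage repair.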
Experiment [4] is described as follows: NCI Yeast Anticancer Drug Screen. Data for the cln2 rad14 strain (AID 165).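 Further: 0% = growth equal to vehicle treated cultures.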 The note with it: S. cerevisiae cln2 rad14 strain, hits give high values; at 50.0 µM unless noted. In a few lines:
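Growth inhibition, relative to vehicle-treated controls, is the read-out. The test organism is a yeast strain with defined genetic alterations, cln2 rad14.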

Experiment [5] can be described thus: NCI Yeast Anticancer Drug Screen. Data for the bub3 strain (AID 167). To be noted: S. cerevisiae bub3 mutant strain, hits give high values; at 50.0 µM unless noted. In outline: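 Compounds were applied to a genetically altered yeast strain carrying a cell-cycle control defect. Growth inhibition was scored against vehicle-treated controls.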
A short description of experiment [6]: NCI Yeast Anticancer Drug Screen. Data for the mlh1 rad18 strain (AID 175). To be noted: S. cerevisiae mlh1 rad18 strain growth inhibition, hits give high values; at 50.0 µM unless noted. In outline: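 Cells of a genetically altered yeast strain, deficient in DNA damage repair, were treated with compound. Their growth was then compared with that of vehicle-treated cultures to give inhibition.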

SMILES strings stand for the structures. The panel holds about 79,000 compounds, 15% with a hit somewhere; the sample as a whole holds those more often. Values without a mark were called inactive. Calls of active or inactive are those of the source. No stated cut-off is given here; in the data, active means growth inhibition above about 70%; inactive means the rest.

With `CC1=Nc2ccccc2SC2(C1)C(C1COC(C)(C)O1)OC1OC(C)(C)OC12` (stereo unspecified), the growth inhibition in experiment [1] is 7.4%; in experiment [2], 11.1%; in experiment [3] it was 21.1%; in experiment [4], 21.4%; in experiment [5], -9.55%; in experiment [6] it was 12.8%.
With `FC(F)(F)C1CCCCC1[Si](C1CCCCC1C(F)(F)F)C1CCCCC1C(F)(F)F` (stereo unspecified), the growth inhibition in experiment [1] was 32.8%; in experiment [2], -11.2%; in experiment [3], 13.7%; in experiment [4], 10.5%; in experiment [5] it was -5.55%; in experiment [6], 5.7%.
As for `CC(C)CCOB(OCCC(C)C)OCCC(C)C`, the growth inhibition in experiment [1] was -25.9%; in experiment [2], -40.1%; in experiment [3], -6.6%; in experiment [4], 2.45%; in experiment [5] it was -26.6%; in experiment [6], -23.2%.
Take `CC(=O)Nc1c(N)c2ccccc2c2ccccc12`: the growth inhibition in experiment [1] was -4.2%; in experiment [2], -13.9%; in experiment [3], -22.7%; in experiment [4], 1.75%; in experiment [5] it was -4.5%; in experiment [6], -12.2%.
As to `O=C(Cc1nc2ccc(C(=O)c3ccccc3)cc2[nH]c1=O)C(=O)Nc1ccc(C(F)(F)F)cc1[N+](=O)[O-]`, the growth inhibition in experiment [1] was 8.45%; in experiment [2] it was 14.7%; in experiment [3], -3.9%; in experiment [4] it was -6.25%; in experiment [5], -12.1%; in experiment [6], 18.1%.
As to `CC(C)(CO)N=Cc1ccccc1O`, the growth inhibition in experiment [1] is -0.25%; in experiment [2], -1.6%; in experiment [3], -14.2%; in experiment [4], -3.8%; in experiment [5] it was -13.3%; in experiment [6], 6.35%.
For the compound `COc1cc(C)c(O)c(C(=O)O)c1`, the growth inhibition in experiment [1] was -3.7%; in experiment [2], -7.65%; in experiment [3], 2.25%; in experiment [4], 0.05%; in experiment [5], -1.45%; in experiment [6], -4.25%.
For the compound `CC/C(CC(=O)CCC(=O)Nc1ccc(C)c(C)c1)=N\NC(=O)c1cc2ccccc2cc1O`, the growth inhibition in experiment [1] is 45.2%; in experiment [2], 22.9%; in experiment [3], -13.4%; in experiment [4], -5.2%; in experiment [5], 44.6%; in experiment [6], 34.4%.
For the compound `O=C1CSC(c2ccc([N+](=O)[O-])cc2)N1c1ccc(-n2c(-c3ccccc3)nc3ccccc3c2=O)cc1` (stereo unspecified), the growth inhibition was 2.5% in experiment [1]; -10.2% in experiment [2]; 15.2% in experiment [3]; -10.5% in experiment [4]; 30% in experiment [5]; 13.2% in experiment [6].
`O=C1NC(Cc2ccccc2)C(=O)NC1Cc1ccccc1` (stereo unspecified): the growth inhibition was 2.35% in experiment [1]; -6.7% in experiment [2]; 7.7% in experiment [3]; -22.8% in experiment [4]; -4.95% in experiment [5]; -1.35% in experiment [6].
Take `O=C1Oc2ccccc2C(=O)/C1=C/N1C(=O)N/C(=C\c2cccc(O)c2)C1=O`: the growth inhibition was 21.9% in experiment [1]; 19.9% in experiment [2]; 37.6% in experiment [3]; 45.5% in experiment [4]; 15.7% in experiment [5]; -7.5% in experiment [6].
`ClCCOC1CCCCO1` (stereo unspecified): the growth inhibition in experiment [1] is -19%; in experiment [2], -15.2%; in experiment [3], -13.6%; in experiment [4], 6.2%; in experiment [5], -5.4%; in experiment [6], -5.15%.
With `CC(=O)C(C)(CCN(C)C)c1ccccc1` (stereo unspecified), the growth inhibition is 6.5% in experiment [1]; 4.4% in experiment [2]; 7.45% in experiment [3]; -10.3% in experiment [4]; 6.55% in experiment [5]; 12.8% in experiment [6].
For the compound `c1nc2nc(N3CCOCC3)nc(N3CCOCC3)c2[nH]1`, the growth inhibition in experiment [1] is 11.8%; in experiment [2] it was -0.8%; in experiment [3], 23.9%; in experiment [4], 8.45%; in experiment [5] it was -17.9%; in experiment [6], 8.7%.
In the case of `Cc1c(OCCCOc2ccc3c(=O)cc(-c4ccccc4)oc3c2C)ccc2c(=O)cc(-c3ccccc3)oc12`, the growth inhibition in experiment [1] is -35.6%; in experiment [2] it was -18.1%; in experiment [3], -13.7%; in experiment [4], 31.5%; in experiment [5], -39.9%; in experiment [6], -31.8%.
In the case of `Cc1c(N(C)CN(C)c2c(C)n(C)n(-c3ccccc3)c2=O)c(=O)n(-c2ccccc2)n1C`, the growth inhibition was -13.2% in experiment [1]; -27.4% in experiment [2]; -15.7% in experiment [3]; 3.25% in experiment [4]; -12.9% in experiment [5]; -18% in experiment [6].
Turning to `O=CNCC(=O)O`, the growth inhibition was 15.6% in experiment [1]; -3.75% in experiment [2]; -15.5% in experiment [3]; -0.7% in experiment [4]; -2.55% in experiment [5]; 7.9% in experiment [6].
As to `CCCCCCCCCCCCCCCCS(=O)(=O)N(/N=c1/sc2ccccc2n1C)C(=O)OCC`, the growth inhibition in experiment [1] is -29.4%; in experiment [2] it was -32.3%; in experiment [3], -13.3%; in experiment [4], 21.4%; in experiment [5], -12.2%; in experiment [6], -27.8%.
In the case of `CC(=C=CC(c1ccccc1)(c1ccccc1)c1ccccc1)CC(c1ccccc1)(c1ccccc1)c1ccccc1`, the growth inhibition in experiment [1] is 95% (active); in experiment [2] it was 97.8% (active); in experiment [3], 90.3% (active); in experiment [4], 97.1% (active); in experiment [5], 98% (active); in experiment [6], 94% (active).
With `CC(=O)CCCCC(=O)Nc1ccc(CC(NC(=O)OC(C)(C)C)C(=O)NCC(=O)OCc2ccccc2)cc1` (stereo unspecified), the growth inhibition was -38.5% in experiment [1]; -4.5% in experiment [2]; -1.6% in experiment [3]; 8.85% in experiment [4]; 10% in experiment [5]; -12.1% in experiment [6].
Take `CNCCCn1c2ccccc2c2c3c(c(-c4ccsc4)cc21)C(=O)NC3=O`: the growth inhibition in experiment [1] is -1.75%; in experiment [2], -8.7%; in experiment [3] it was -19.9%; in experiment [4], -4.3%; in experiment [5], -7.8%; in experiment [6], -40.5%.

For the origin of these results see PubChem BioAssay (NCI).
